According to PubChem BioAssay AID1159580 (chemical genetic matrix, 2015):
Screen size: about 5,500 compounds; about 2,000 (36%) were called active. Inconclusive results (about 18%) are left out. No stated cut-off is given here; in the data, active means normalized growth mostly below about 0.91 (no sharp cut-off); inconclusive means no clear call, values can overlap the other calls; inactive means mostly above about 0.92. Some of the results follow.

Assay: chemical genetic growth profiling, strain panel (AID 1159580);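 further: tested at 20 µM; growth read once vehicle control cultures reached saturation at 30 °C; 1 = growth at the plate median or of vehicle wells; lower values mean less growth of the strain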
Conditions: growth OD

Measured: normalized growth

Oc1ccc2c(c1)OCC1(O)Cc3cc(O)c(O)cc3C21 (configuration not stated)
inactive: S. cerevisiae deletion strains, locus YJL187C, strain SWE1, active compounds read low 1.02 | S. cerevisiae deletion strains, locus YJR066W, strain TOR1, active compounds read low 0.906 | S. cerevisiae deletion strains, locus YKL009W, strain mrt4, active compounds read low 1.03 | S. cerevisiae deletion strains, locus YKL068W, active compounds read low 0.997 | S. cerevisiae deletion strains, locus YKL085W, strain MDH1 (second series), active compounds read low 0.978 | S. cerevisiae deletion strains, locus YKL085W, strain MDH1, active compounds read low 0.978 | S. cerevisiae deletion strains, locus YKL160W, strain elf1, active compounds read low 1.02 | S. cerevisiae deletion strains, locus YKR001C, strain vps1, active compounds read low 1.03 | S. cerevisiae deletion strains, locus YKR026C, strain gcn3, active compounds read low 1.04 | S. cerevisiae deletion strains, locus YKR091W, strain srl3, active compounds read low 1.02 | S. cerevisiae deletion strains, locus YLL001W, strain dnm1, active compounds read low 1.03 | S. cerevisiae deletion strains, locus YLL026W, active compounds read low 1.02 | S. cerevisiae deletion strains, locus YLL041C, strain sdh2, active compounds read low 1.02 | S. cerevisiae deletion strains, locus YLR027C, strain aat2, active compounds read low 1.01 | S. cerevisiae deletion strains, locus YLR039C, strain RIC1, active compounds read low 0.991 | S. cerevisiae deletion strains, locus YLR058C, strain SHM2, active compounds read low 0.959 | S. cerevisiae deletion strains, locus YLR102C, strain apc9, active compounds read low 0.991 | S. cerevisiae deletion strains, locus YLR113W, strain HOG1, active compounds read low 1.05 | S. cerevisiae deletion strains, locus YLR221C, strain rsa3, active compounds read low 1.02 | S. cerevisiae deletion strains, locus YLR258W, strain gsy2, active compounds read low 1.03 | S. cerevisiae deletion strains, locus YLR262C, strain YPT6 (second series), active compounds read low 1.04 | S. cerevisiae deletion strains, locus YLR268W, strain sec22, active compounds read low 1.05 | S. cerevisiae deletion strains, locus YLR320W, strain mms22, active compounds read low 1.04 | S. cerevisiae deletion strains, locus YLR342W, strain FKS1 (second series), active compounds read low 1.05 | S. cerevisiae deletion strains, locus YLR342W, strain FKS1, active compounds read low 1.03 | S. cerevisiae deletion strains, locus YLR357W, strain rsc2, active compounds read low 1.03 | S. cerevisiae deletion strains, locus YLR370C, strain arc18, active compounds read low 1.02 | S. cerevisiae deletion strains, locus YLR371W, strain rom2, active compounds read low 0.988 | S. cerevisiae deletion strains, locus YLR384C, strain iki3, active compounds read low 1.02 | S. cerevisiae deletion strains, locus YLR418C, strain cdc73, active compounds read low 0.991 | S. cerevisiae deletion strains, locus YML016C, strain PPZ1, active compounds read low 0.997 | S. cerevisiae deletion strains, locus YML032C, strain rad52, active compounds read low 1.05 | S. cerevisiae deletion strains, locus YML120C, strain ndi1, active compounds read low 1.03 | S. cerevisiae deletion strains, locus YML124C, strain tub3, active compounds read low 0.999 | S. cerevisiae deletion strains, locus YMR058W, strain fet3, active compounds read low 1.02 | S. cerevisiae deletion strains, locus YMR078C, strain ctf18, active compounds read low 0.988 | S. cerevisiae deletion strains, locus YMR125W, strain sto1, active compounds read low 1.04 | S. cerevisiae deletion strains, locus YMR129W, active compounds read low 1.02 | S. cerevisiae deletion strains, locus YMR205C, strain PFK2, active compounds read low 1.06 | S. cerevisiae deletion strains, locus YMR223W, strain ubp8, active compounds read low 0.981 | S. cerevisiae deletion strains, locus YMR231W, strain pep5, active compounds read low 1 | S. cerevisiae deletion strains, locus YMR307W, strain GAS1, active compounds read low 1.11 | S. cerevisiae deletion strains, locus YNL067W, strain RPL9B, active compounds read low 0.959 | S. cerevisiae deletion strains, locus YNL071W, strain lat1, active compounds read low 1.03 | S. cerevisiae deletion strains, locus YNL128W, strain TEP1, active compounds read low 0.983 | S. cerevisiae deletion strains, locus YNL183C, strain NPR1, active compounds read low 0.948 | S. cerevisiae deletion strains, locus YNL209W, strain ssb2, active compounds read low 1.01 | S. cerevisiae deletion strains, locus YNL233W, strain BNI4, active compounds read low 1 | S. cerevisiae deletion strains, locus YNL248C, strain rpa49, active compounds read low 1.03 | S. cerevisiae deletion strains, locus YNL250W, strain rad50, active compounds read low 0.957 | S. cerevisiae deletion strains, locus YNL271C, strain bni1, active compounds read low 0.983 | S. cerevisiae deletion strains, locus YNL298W, strain CLA4, active compounds read low 0.996 | S. cerevisiae deletion strains, locus YNL307C, strain MCK1, active compounds read low 0.994 | S. cerevisiae deletion strains, locus YNL322C, strain KRE1 (second series), active compounds read low 1.02 | S. cerevisiae deletion strains, locus YNL322C, strain KRE1, active compounds read low 0.981 | S. cerevisiae deletion strains, locus YNR049C, strain mso1, active compounds read low 1.02 | S. cerevisiae deletion strains, locus YNR052C, strain pop2, active compounds read low 0.959 | S. cerevisiae deletion strains, locus YOL006C, strain TOP1, active compounds read low 1.18 | S. cerevisiae deletion strains, locus YOL012C, strain htz1 0.665 | S. cerevisiae deletion strains, locus YOL147C, strain pex11, active compounds read low 1 | S. cerevisiae deletion strains, locus YOR001W, strain rrp6, active compounds read low 1.04 | S. cerevisiae deletion strains, locus YOR061W, strain CKA2, active compounds read low 1.03 | S. cerevisiae deletion strains, locus YOR069W, strain VPS5, active compounds read low 1 | S. cerevisiae deletion strains, locus YOR070C, strain gyp1, active compounds read low 1.01 | S. cerevisiae deletion strains, locus YOR080W, strain dia2, active compounds read low 1.01 | S. cerevisiae deletion strains, locus YOR083W, strain WHI5, active compounds read low 1.02 | S. cerevisiae deletion strains, locus YOR106W, strain vam3, active compounds read low 1.05 | S. cerevisiae deletion strains, locus YOR136W, strain idh2, active compounds read low 1.01 | S. cerevisiae deletion strains, locus YOR144C, strain elg1, active compounds read low 1.01 | S. cerevisiae deletion strains, locus YOR184W, strain ser1, active compounds read low 1.09 | S. cerevisiae deletion strains, locus YOR231W, strain MKK1, active compounds read low 1.01 | S. cerevisiae deletion strains, locus YOR265W, strain rbl2, active compounds read low 1.02 | S. cerevisiae deletion strains, locus YOR270C, strain vph1, active compounds read low 1.16 | S. cerevisiae deletion strains, locus YOR290C, strain snf2, active compounds read low 1.04 | S. cerevisiae deletion strains, locus YOR316C, strain cot1, active compounds read low 0.986 | S. cerevisiae deletion strains, locus YPL051W, strain arl3, active compounds read low 1.01 | S. cerevisiae deletion strains, locus YPL055C, strain LGE1, active compounds read low 1.06 | S. cerevisiae deletion strains, locus YPL078C, strain atp4, active compounds read low 1.03 | S. cerevisiae deletion strains, locus YPL106C, strain sse1, active compounds read low 0.99 | S. cerevisiae deletion strains, locus YPL240C, strain hsp82, active compounds read low 1.02 | S. cerevisiae deletion strains, locus YPL256C, strain CLN2, active compounds read low 0.995 | S. cerevisiae deletion strains, locus YPR119W, strain clb2, active compounds read low 0.978 | S. cerevisiae deletion strains, locus YPR141C, strain kar3, active compounds read low 0.964 | S. cerevisiae deletion strains, locus YPR163C, strain tif3, active compounds read low 0.996 | S. cerevisiae deletion strains, locus YPR167C, strain met16, active compounds read low 0.992 | S. cerevisiae deletion strains, strain wtn01, active compounds read low 1.02 | S. cerevisiae strains, strain wild type, active compounds read low 1.03
